# Screens (PubChem)
# HGIII-sPLA2 inh – human group III sPLA2 inhibitors, primary screen, biochemical, QFRET, BODIPY PC-A2 liposome substrate | Group 3 secretory phospholipase A2 (Homo sapiens), Q9NZ20 | QFRET BODIPY PC-A2 liposome hydrolysis, fluorescence | inhibition, % at 12.2 µM | actives 0.56% (n = 370,000);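 active = inhibition above mean plus 3 SD of compounds lying within the high and low control bounds, cut at about 19% in these data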;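 also: 0% = median of test compound wells and 100% = no enzyme DMSO wells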
# Target sequence (Q9NZ20 whole entry, looked up): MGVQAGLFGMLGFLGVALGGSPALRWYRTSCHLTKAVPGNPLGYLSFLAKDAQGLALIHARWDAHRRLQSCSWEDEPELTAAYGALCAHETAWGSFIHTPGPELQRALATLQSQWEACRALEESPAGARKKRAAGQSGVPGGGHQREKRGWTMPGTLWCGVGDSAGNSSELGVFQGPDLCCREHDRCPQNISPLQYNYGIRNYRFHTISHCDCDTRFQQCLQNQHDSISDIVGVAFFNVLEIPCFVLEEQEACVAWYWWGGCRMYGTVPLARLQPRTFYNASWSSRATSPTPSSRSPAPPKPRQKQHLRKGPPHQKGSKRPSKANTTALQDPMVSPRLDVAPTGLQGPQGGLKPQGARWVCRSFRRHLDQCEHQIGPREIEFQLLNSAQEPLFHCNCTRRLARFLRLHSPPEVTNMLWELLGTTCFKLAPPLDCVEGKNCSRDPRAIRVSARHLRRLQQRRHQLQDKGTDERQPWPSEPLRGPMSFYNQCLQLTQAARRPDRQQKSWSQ
# PG9 binder – binders of HIV-1 gp120 antibody PG9, primary screen, biochemical, TR-FRET | HIV-1 gp120 / PG9 antibody interaction | TR-FRET gp120-PG9 antibody binding | inhibition, % at 6.7 µM | actives 0.43% (n = 360,000); in the data active = inhibition above about 8.5%
# rCAG RNA binder – binders of r(CAG) RNA repeats, primary screen, biochemical, fluorescence; r(CAG) RNA repeat, TO-PRO-1 dye displacement fluorescence; actives 1.3% (n = 370,000); inhibition, % at 3 µM;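 active = inhibition above the plate cutoff, the mean of all test compounds on that plate plus 3 SD, cut at about 35% in these data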;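 also: 0% = DMSO alone and 100% = 100 µM mitoxantrone as full dye displacement; higher means more dye released from RNA so lower well fluorescence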
# MsrA inh – bovine MsrA enzyme inhibitors, primary screen, biochemical, absorbance, HTS. purified bovine MsrA, absorbance read-out. inhibition, % at 15.5 µM. actives 0.75% (n = 360,000);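 also: 0% = vehicle wells with enzyme and 100% = reference inhibitor wells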
# bovine MsrA act – bovine MsrA enzyme activators, primary screen, biochemical, absorbance, HTS; Methionine sulfoxide reductase A (Bos taurus); purified bovine MsrA, absorbance read-out; activation, % at 10.6 µM; actives 0.3% (n = 360,000); AID 602163, 2012; in the data active = activation above about 7.5%;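 also: 0% = vehicle and 100% = reference activator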
# MsrA inh confirm – bovine MsrA inhibitors, retest, confirmation, biochemical, absorbance, HTS; shares compounds with MsrA inh; purified bovine MsrA, absorbance read-out; inhibition, % at 15.5 µM; actives 41% (n = 2,300); AID 651822, 2012;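 also: coupled to thioredoxin reductase with NADPH and selenocystamine and DMSO as substrate; 0% = vehicle only and 100% = full effect of reference inhibitor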
# * marks the source's active call; other numbers are inactive results; · = not tested or not shown. An excerpt weighted towards active compounds, which were near 3.2% of everything screened. Rule as the data show it, unless noted: active = inhibition above about 4.5%; inactive = the rest.
SMILES,HGIII-sPLA2 inh,PG9 binder,rCAG RNA binder,MsrA inh,bovine MsrA act,MsrA inh confirm
O=C1CCC[C@H]2C[C@H](NCc3cccc(Cl)c3)CC[C@]23CCCN13,0.3,·,·,·,·,·
COc1cc(/C=N/N=C2/SCC(=O)N2c2ccc(O)cc2)ccc1O,-11.0,0.8,1.8,5.6*,-6.2,4.6*
COCCCNc1nc2ccccc2nc1NS(=O)(=O)c1cccs1,-6.0,1.3,19.1,5.2*,-3.6,3.4
COc1cc2nn(-c3ccccc3N)nc2cc1OC,3.2,-2.3,0.2,4.8*,-1.8,2.1
Cc1cccn2c(=O)c3cc(C(=O)NCCN4CCOCC4)c(=N)n(CCCN4CCOCC4)c3nc12,7.4,1.4,-6.7,5.4*,-2.0,0.2
Cc1ccc(NC(=O)OC2CC3CC2[C@H]2CCCCN2C3)cc1 (some centres undefined),1.0,·,3.0,·,·,·
CC1(C)CC(=O)c2sc(NC(=O)CN3C(=O)CCC3=O)nc2C1,9.8,0.8,0.4,5.0*,-0.3,1.9
CCOc1cc2c(cc1C=O)OC(C)C2 (centres undefined),7.8,-2.0,-1.4,4.8*,-3.2,2.5
Cc1ccccc1-n1ncc2c([N+](=O)[O-])cc([N+](=O)[O-])cc21,8.0,-0.6,-1.2,5.6*,1.1,2.8
CC(C)(C)C(=O)Nc1ccc(F)cc1[N+](=O)[O-],4.4,-3.2,-0.4,6.3*,-2.8,7.5*
O=C(/C=C/c1cccs1)Nc1cccc(NC(=O)/C=C/c2cccs2)n1,5.9,-0.5,19.0,7.4*,-11.3,6.0*
Cc1oc2c(CN3CCCC3)c(O)ccc2c(=O)c1-c1ccc(Cl)cc1,-1.7,1.1,0.0,2.4,-1.4,·
CN1/C(=C\C=Nc2ccc3ccccc3c2)C(C)(C)c2ccccc21,·,·,·,·,-5.3,·
COc1ccc(S[C@]2(C(=O)N3CCN(c4ncccn4)CC3)CC(=O)N(c3ccc(C#N)cc3)[C@@H]2c2ccc(OC)cc2)cc1,-7.1,·,16.6,·,·,·
Cc1c(C(=O)O)cccc1-n1c(C)cc(/C=C(/C#N)C(=O)NCc2ccccc2)c1C,4.9,-0.6,7.8,3.8,-3.2,·
Nc1[nH]n2c(=O)cc(-c3ccccc3)nc2c1N=Nc1ccccc1,7.4,1.3,12.9,-0.1,-7.5,·
O=C(c1ccc(F)cc1Cl)N1CCCC(c2nc(-c3cccs3)no2)C1 (centres undefined),-4.8,·,2.6,·,·,·
COCCCN1C(=O)[C@H](CC(=O)N2CCCCC2)[C@]2(C(=O)OC)CCCCC=C12,4.9,·,1.4,·,·,·
CC12CCC(C(=O)NCCCN3CCOCC3)(OC1=O)C2(C)C (centres undefined),8.2,-0.9,-2.3,1.8,-0.7,·
CCc1noc(C)c1C(=O)Nc1nc(-c2ccc(F)cc2)c(C)s1,3.1,0.9,-7.0,9.5*,-4.1,8.7*
COc1ccccc1NC(=O)Nc1nc(C(N)Cc2ccccc2)cs1 (centres undefined),14.9,0.1,15.7,1.2,-2.5,·
COc1ccc(C(=O)N/C(=C\c2cn(C)c3ccccc23)C(=O)N2CCOCC2)cc1OC,-2.5,-0.7,-0.6,4.8*,-4.0,2.3
CCOC(=O)c1sc(N)c(C(=O)Nc2ccccc2)c1C,5.4,4.0,-2.0,4.8*,-4.2,1.8
CC1(C)Cc2c(sc(NC(=O)c3ccco3)c2C(=O)O)CO1,14.8,-1.7,0.4,4.7*,-3.1,2.8
CC1(C)CC(=O)C=C(Nc2ccc(C(=O)O)cc2)C1,2.9,0.0,-2.8,7.0*,-3.7,3.3
SMILES,HGIII-sPLA2 inh,PG9 binder,rCAG RNA binder,MsrA inh,bovine MsrA act,MsrA inh confirm
O=C(O)c1cc(N/N=C/c2ccc(N3CCOCC3)cc2)ccc1Cl,-4.8,-17.2,17.9,4.8*,-13.0,5.8*
O=C(N/N=C/c1ccc(-c2ccccc2[N+](=O)[O-])o1)c1cccnc1,-10.6,-4.0,0.6,7.1*,0.9,2.9
COC(=O)c1sc(NC(=O)c2cc(C)on2)nc1C,1.9,-2.2,-1.8,2.7,-4.3,·
Cc1cccn2c(=O)nc(SCC(=O)N3CC(C)OC(C)C3)nc12 (centres undefined),-1.2,-0.8,-3.3,5.5*,-5.0,1.6
Cc1c(C(=O)Nc2ccc(S(N)(=O)=O)cc2)oc2ccc(Cl)cc12,3.4,3.5,7.3,0.1,-2.8,·
COc1ccccc1/C=N/NC(=O)c1sc(C)nc1C,2.1,0.2,4.7,5.1*,-6.0,1.3
COc1ccccc1S(=O)(=O)N(C)C[C@H]1Oc2cc(Br)ccc2S(=O)(=O)N([C@H](C)CO)C[C@H]1C,-25.5,0.5,5.4,5.6*,·,0.5
CS(=O)(=O)N1CCN(c2ccc([N+](=O)[O-])c(NCc3ccccc3)c2)CC1,-1.4,0.3,2.1,1.0,-1.6,·
CCCCOCCCNC(=O)C[C@H]1C[C@@]2(C(=O)OC)C(=C[C@H](C(C)(C)C)O[C@@H]2C)N(Cc2ccc(Cl)cc2Cl)C1=O,-3.3,·,9.0,·,·,·
COc1ccccc1S(=O)(=O)N(C)C[C@H]1Oc2cc(Br)ccc2S(=O)(=O)N([C@@H](C)CO)C[C@H]1C,-8.0,-1.8,1.9,0.2,-2.5,·
COc1ccc(C(=O)N/N=C/c2sc(=O)n(Cc3cccc(C(=O)O)c3)c2Cl)cc1,10.4,-2.9,16.8,9.0*,-3.1,5.6*
O=C(Nc1ccc(F)cc1)OCc1cn(Cc2ccc(F)cc2F)nn1,-9.4,·,-0.5,·,·,·
Cc1ccc(-c2ccc(C(=O)O)c(C)n2)cc1,5.7,1.8,-0.8,0.9,-4.3,·
COc1ccc(/C=C2\SC(N3CCCCC3)=NC2=O)cc1,-1.9,-3.9,-5.0,5.9*,-5.0,4.7*
CCOC(=O)/C(=C\C=C\c1ccccc1)NC(=O)c1ccccc1,-6.5,-4.3,0.8,6.8*,-12.6,6.1*
Cc1cc(N2CCOCC2)ccc1/C=C1\NC(=O)N(CC(=O)Nc2ccc(F)cc2)C1=O,-0.3,-0.8,4.8,5.6*,-2.9,1.0
O=c1c2cc3cc(Cl)ccc3nc2ncn1CCc1c[nH]c2ccccc12,-37.0,·,6.9,·,·,·
CN1c2ccccc2C(O)=C(C(=S)Nc2ccccc2)S1(=O)=O,-5.8,-1.6,26.4,5.3*,-21.4,6.1*
Cc1cc(C)nc(N/N=C/c2ccc(N3CCOCC3)cc2)n1,8.2,-4.4,-4.0,6.6*,-10.7,6.1*
C=C(C)CNC(=S)N/N=C/c1ccc(N2CCOCC2)cc1,4.7,-3.8,-1.8,6.1*,-6.5,5.1*
Cc1ccc(S(=O)(=O)NC(=O)C2(C)CCN2C(=O)Cc2ccc(Cl)cc2Cl)nc1 (centres undefined),2.9,0.1,8.0,-1.6,-1.5,·
